Assay outcomes as filed in PubChem.
Sampled rows, rich in hits. Any-hit rate of the full collection: about 1.9%.
PrPC TRFRET = inhibitors of human cell surface prion protein PrPC, primary screen, cell-based, TR-FRET; TR-FRET read-out; Major prion protein (Homo sapiens), P04156; 370,000 compounds, 0.43% hits; inhibition, % at 13.8 µM; AID 720596, 2013; in the data active = inhibition above about 24%
RecA splice inh = Mtb RecA intein splicing inhibitors, primary screen, biochemical, fluorescence, HTS; 290,000 compounds, 0.75% hits; AID 2221, 2009; inhibition, % (test concentration not listed); cell-free RecA intein splicing; Protein RecA (Mycobacterium tuberculosis (strain ATCC 25618 / H37Rv)), P9WHJ3; in the data active = inhibition above about 30%
Target sequence (P9WHJ3 whole entry, looked up, canonical isoform): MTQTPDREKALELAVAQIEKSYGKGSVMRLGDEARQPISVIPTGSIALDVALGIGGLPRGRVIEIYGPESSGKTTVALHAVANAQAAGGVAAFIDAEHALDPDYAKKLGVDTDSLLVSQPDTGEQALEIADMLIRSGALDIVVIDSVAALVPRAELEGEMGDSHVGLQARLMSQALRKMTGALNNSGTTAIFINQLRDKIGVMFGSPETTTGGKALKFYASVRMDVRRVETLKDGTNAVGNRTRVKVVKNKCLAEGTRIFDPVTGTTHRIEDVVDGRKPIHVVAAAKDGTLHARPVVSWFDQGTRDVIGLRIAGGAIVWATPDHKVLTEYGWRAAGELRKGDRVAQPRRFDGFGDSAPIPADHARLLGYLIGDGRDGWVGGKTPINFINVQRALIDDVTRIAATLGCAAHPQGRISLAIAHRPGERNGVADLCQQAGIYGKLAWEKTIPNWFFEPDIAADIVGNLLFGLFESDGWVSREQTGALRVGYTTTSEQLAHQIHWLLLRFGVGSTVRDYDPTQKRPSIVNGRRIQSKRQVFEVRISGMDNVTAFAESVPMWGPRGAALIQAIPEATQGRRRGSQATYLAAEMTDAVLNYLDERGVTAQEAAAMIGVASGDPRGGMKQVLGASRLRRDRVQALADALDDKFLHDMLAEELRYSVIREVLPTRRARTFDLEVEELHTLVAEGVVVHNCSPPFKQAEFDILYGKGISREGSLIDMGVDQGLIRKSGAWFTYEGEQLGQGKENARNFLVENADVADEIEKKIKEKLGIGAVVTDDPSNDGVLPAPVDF
PriA SSB inh = inhibitors of Klebsiella pneumoniae PriA binding to SSB C-terminal tail, primary screen, biochemical, AlphaScreen. AlphaScreen SSBct-PriA binding, biotinylated peptide. inhibition, % at 33 µM. 430,000 compounds, 0.6% hits; in the data active = inhibition mostly above about 37%, no sharp cut-off; inactive = mostly below about 20%
BJeLR viability = MLPCN primary cell-based screen for lethality selective to Ras in HRASV12 cells. AID 1554, 2009. BJeLR (HRASV12) viability, CellTiter-Glo ATP luminescence, 48 h. inhibition, % (no concentration beside the values). 300,000 compounds, 0.17% hits; in the data active = inhibition above about 50%
PrP UTR inh = inhibition of PrP 5' UTR reporter expression. inhibition, % (test concentration not listed). 340,000 compounds, 0.35% hits. cell-based PrP 5' UTR mRNA reporter, plate reader; in the data active = inhibition above about 52%
PfHsp40 yeast = rescue of yeast from PfHsp40 toxicity, primary screen, S. cerevisiae, ATP luminescence. S. cerevisiae expressing PfHsp40, growth rescue. growth rescue, % at 12.5 µM. 340,000 compounds, 0.68% hits. AID 504582, 2011; in the data active = growth rescue above about 28%, passing the limit was not always enough;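 note: yeast W303a lacking pdr1 and pdr3 grown in galactose medium; growth measured after three days at 30 °C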
GFP chromophore = counter-screen: blocks GFP chromophore formation, dose response, counter-screen, biochemical, fluorescence, homogeneous | AID 434968, 2010 | cell-free GFP chromophore formation | shares compounds with RecA splice inh | EC50, µM | 2,100 compounds, 83% hits; call rule not given here
Each line names hits and unclear results; the compound was inactive in the other large screens (follow-up assays come after a bar, where shown).

CCOC(=O)C1=C(O)c2ccccc2C(=O)/C1=C\c1ccc(CC)cc1	RecA splice inh 48.6 (no result: PrPC TRFRET) | GFP chromophore 5.08
C=CCOC(=O)C1=C(C)NC(=O)NC1c1ccc(OC(=O)c2ccco2)c(OC)c1 (stereo unspecified)	RecA splice inh 31.2 | GFP chromophore inactive
COc1ccc(-c2c(NC(=O)C(C)C)oc3c(sc4ccccc43)c2=O)cc1	none (no result: PrPC TRFRET, RecA splice inh, BJeLR viability, PrP UTR inh, PfHsp40 yeast)
Cc1[nH]nc2c1C(c1c[nH]c3ccccc13)C(C#N)=C(N)O2 (stereo unspecified)	RecA splice inh 90.1 | GFP chromophore 7.55
Cc1ccc(-n2cc(C(=O)NCc3ccc(Cl)cc3)nn2)cc1	none (no result: PrPC TRFRET, RecA splice inh, BJeLR viability, PrP UTR inh, PfHsp40 yeast)
CN(C)c1ccc(CCCNS(=O)(=O)c2ccc(F)c(Cl)c2)cc1	none (no result: PrPC TRFRET, RecA splice inh, BJeLR viability, PrP UTR inh, PfHsp40 yeast)
Cc1ccc(-c2ccc(/C=N/N=C3/NC(=O)C(CC(=O)O)S3)o2)c([N+](=O)[O-])c1 (stereo unspecified)	RecA splice inh 47.6 (no result: PriA SSB inh) | GFP chromophore 33.9
CCOc1cc(/C=C2/SC(=S)N(Cc3ccccc3)C2=O)ccc1O	RecA splice inh 33 | GFP chromophore 28
CN(C)C(=S)N=Nc1[nH]c2ccccc2c1O	RecA splice inh 59 (no result: PrP UTR inh, PfHsp40 yeast) | GFP chromophore 8.2
N#CC(C#N)=C(/C=C/c1ccccc1)C1CC1	none (no result: PrPC TRFRET, RecA splice inh, BJeLR viability, PrP UTR inh, PfHsp40 yeast)
O=C(CCS(=O)NCc1ccccc1)NCc1ccccc1 (stereo unspecified)	RecA splice inh 59.2 (no result: PrPC TRFRET, PriA SSB inh, PrP UTR inh, PfHsp40 yeast) | GFP chromophore inactive
CC(=O)Oc1c(/C=C(\C#N)C(N)=O)[nH]c2ccccc12	RecA splice inh 74.4 | GFP chromophore 0.0544
COC(=O)Cc1[nH]nc2c1C(c1c[nH]c3ccccc13)C(C#N)=C(N)O2 (stereo unspecified)	RecA splice inh 86.5 | GFP chromophore inactive
COc1cc(/C=C2\CC/C(=C\c3cc(OC)c(OC)c(OC)c3)C2=O)cc(OC)c1OC	none
COC(CNC(=O)c1ccc2c3c(onc13)-c1ccccc1C2=O)OC	RecA splice inh 53.1 | GFP chromophore 20.1
NC(=NN=Cc1ccco1)C(N)=NN=Cc1ccco1	none (no result: PrPC TRFRET, RecA splice inh, BJeLR viability, PrP UTR inh, PfHsp40 yeast)
CC(C)Cn1c(C(C)C)nc([N+](=O)[O-])c1S(=O)(=O)c1ccc(F)cc1	RecA splice inh 51.0 | GFP chromophore inactive
CCCc1[nH][nH]c(=O)c1C(c1ccccc1)C(C#N)C#N (stereo unspecified)	RecA splice inh 62 | GFP chromophore 20
COc1cc(C2C(C#N)=C(N)Oc3n[nH]c(-c4cccnc4)c32)cc(Br)c1O (stereo unspecified)	RecA splice inh 81 | GFP chromophore 14
COc1ccc(N2CCN(C(=O)Cn3cncn3)CC2)cc1	none
COc1ccc(OC)c(C(c2c(C)[nH][nH]c2=O)c2c(C)[nH][nH]c2=O)c1	RecA splice inh 94.8 | GFP chromophore 0.43
CCCCCCCCOC(=O)c1c(CSC(=N)N)n(C)c2cc(Br)c(OC(C)=O)cc12	RecA splice inh 90.0 (no result: PrP UTR inh, PfHsp40 yeast) | GFP chromophore 2.43
CS(=O)(=O)C1=NSC2=NC(=O)/C(=C\c3ccc(OC(=O)c4ccco4)cc3)C(=N)N21	RecA splice inh 35.0 (no result: PrPC TRFRET, PriA SSB inh, PrP UTR inh, PfHsp40 yeast) | GFP chromophore inactive
O=C1c2ccccc2C(=O)C12OC2c1ccc(Cl)cc1 (stereo unspecified)	RecA splice inh 71.6 (no result: PrPC TRFRET, PriA SSB inh, PrP UTR inh, PfHsp40 yeast) | GFP chromophore inactive
O=c1cc(-c2ccccc2)nc(SCc2ccc(Cl)c(Cl)c2)[nH]1	none (no result: PrPC TRFRET, RecA splice inh, BJeLR viability, PrP UTR inh, PfHsp40 yeast)
O=C(CCc1ccccc1Br)N(CCc1cccs1)Cc1ccco1	none (no result: PrPC TRFRET, RecA splice inh, BJeLR viability, PrP UTR inh, PfHsp40 yeast)
O=C(CSc1ccc(F)cc1)NCCn1nc(-c2cccs2)n(C2CC2)c1=O	none (no result: PrPC TRFRET, RecA splice inh, BJeLR viability, PrP UTR inh, PfHsp40 yeast)
COc1ccc(O)c(C(c2c(C)[nH][nH]c2=O)c2c(C)[nH][nH]c2=O)c1	RecA splice inh 91.8 | GFP chromophore 3.77
NC(=O)c1ccc(C=NO)[n+](Cc2ccccc2)c1	none (no result: PrPC TRFRET, RecA splice inh, BJeLR viability, PrP UTR inh, PfHsp40 yeast)
COc1ccc2c(COC(=O)c3cccc(S(=O)(=O)NCC(C)C)c3)cc(=O)oc2c1	none
CC(=NNS(=O)(=O)c1ccc(C)cc1)c1cccc(NC(=O)c2cccc(Cl)c2)c1	none (no result: PrPC TRFRET, RecA splice inh, BJeLR viability, PrP UTR inh, PfHsp40 yeast)
CN(C)CCN(C(=O)c1ccc(S(=O)(=O)N2CCCC2)cc1)c1nc2c(Cl)cccc2s1	none (no result: PrPC TRFRET, RecA splice inh, BJeLR viability, PrP UTR inh, PfHsp40 yeast)
N#CCCn1cc(C=C2C(=O)NC(=O)NC2=O)c(-c2ccccc2)n1	none
O=C(NCc1ccccn1)c1ccc(Cn2cnc3ccccc32)o1	none (no result: PrPC TRFRET, RecA splice inh, BJeLR viability, PrP UTR inh, PfHsp40 yeast)
O=C(O)c1ccc(NC2=C/C(=N/S(=O)(=O)c3ccccc3)c3ccccc3C2=O)cc1	none (no result: RecA splice inh, PriA SSB inh, BJeLR viability)
CC(C)C(=O)N1CCc2ccc(NC(=O)CSCc3ccccc3)cc2C1	none (no result: PrPC TRFRET, RecA splice inh, BJeLR viability, PrP UTR inh, PfHsp40 yeast)
Cc1ccc(S(=O)(=O)N(C(=O)c2ccncc2)c2ccc(OC(=O)c3ccncc3)c3ccccc23)c(C)c1	RecA splice inh 98 (no result: PrPC TRFRET) | GFP chromophore inactive
CS(=O)(=O)N(CC(=O)N1CCN(Cc2ccccc2)CC1)c1ccccc1Br	none
COc1ccccc1N(C(=O)CCl)c1cn(C(C)=O)c2ccccc12	RecA splice inh 51.1, BJeLR viability 65.1 | GFP chromophore 22.6
CCCC(=O)OCCNc1cc(SCCC(=O)OC)c2nonc2c1[N+](=O)[O-]	RecA splice inh 38.7 | GFP chromophore 17.8
COc1ccc2cc(S(=O)(=O)N3CCN(c4ccc(F)cc4)CC3)ccc2c1	none (no result: PrPC TRFRET, RecA splice inh, BJeLR viability, PrP UTR inh, PfHsp40 yeast)
Cc1ccc(C(=O)C(OC(=O)CN2C(=O)c3ccccc3C2=O)c2ccccc2)cc1 (stereo unspecified)	none
Cc1ccc(NC(=O)CCC(=O)NNC(=O)COc2ccc([N+](=O)[O-])cc2)cc1C	none
Cc1ccc(C(=O)C(OC(=O)CN2C(=O)c3ccccc3C2=O)c2ccccc2)cc1C (stereo unspecified)	RecA splice inh 30.8 | GFP chromophore inactive
CCn1c(SCC(=O)Nc2nc(-c3ccc(C)cc3)cs2)nnc1-c1ccccc1O	RecA splice inh 37.9, PfHsp40 yeast 86.3 | GFP chromophore inactive
C[C@@H]1C[C@@H]2OC(=O)[C@]3(C)[C@H]2[C@@H](OC3(C)O)[C@]2(C)C(=O)C=C[C@H]12 (stereo partly specified)	none
COC(=O)Cc1[nH]nc2c1C(c1ccc(O)c(OC)c1)C(C#N)=C(N)O2 (stereo unspecified)	RecA splice inh 76.8 | GFP chromophore 30.9
CCCc1[nH][nH]c(=O)c1C(c1ccc(Br)cc1)C(C#N)C#N (stereo unspecified)	RecA splice inh 66 | GFP chromophore 11
CCOC(=O)c1sc(NC(=O)C2CCCCC2)nc1-c1ccccc1	none (no result: PrPC TRFRET, RecA splice inh, BJeLR viability, PrP UTR inh, PfHsp40 yeast)
